These results are taken from PubChem BioAssay AID1508600 (Functional Genomics Laboratory (NCATS/FGL), 2020).

Screen size: about 53,000 sequences; about 3,700 (7%) were called active.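 The calls were made as follows: active = gene knockdowns whose robust z-score for IL-1 alpha signal is at least 2 or at most -2, so actives lie on both sides; inactive = the rest.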 The sample as a whole holds a higher share of actives than the screen did.

A short description of the experiment: Components of the Cytosolic LPS Sensing Pathway: Gene Identification via Genome-wide siRNA Screen.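 Also: robust z of the log signal after scaling to non-targeting control siRNA wells of the plate.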 The following applies: RAW264.7 macrophages, IL-1a HTRF, actives lie on both sides, screened at 100 nM (by protocol), cells primed 5 h with Pam3CSK4 first. The method, boiled down:
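Cells (RAW264.7, 1×10^4 per well) were transfected with siRNA at 100 nM and cultured 48h at 37 degrees C. Pam3CSK4 was added for 5 hours; LipidA transfection followed for 24 hour. IL-1a was then measured by HTRF.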
For the sequence GGAUACCAAGCAUCGGAAGTT against Tfap2e, the z-score was -0.0352 (inactive).
On to “GGAUAAUACAUCCCAAAACTT against Prkar2b”, for which the z-score was -0.607 (inactive).
The figure for GCGGGCCAUGACAAUUACUTT against Slc45a1 is 0.566 (inactive); for GGUGCUGAUUACAGUAGAATT against Pcdhga10 it is 2.01 (active).
The figure for GGUUCUGGAUUUCUGUUUUTT against Phf24 is -1.38 (inactive); for GGAGACCUUAAAAGAACAUTT against Ccdc134 it is 0.775 (inactive).
With GGACUUUGAGGAGAAGGAUTT against Rabep2, the z-score is -1.34 (inactive).
In the case of GGUGAUUCGUCAGAAGCUGTT against Gpr84, the z-score was -0.61 (inactive).
The figure for GCUAAUACGAUUUACUUUGTT against Cntn6 is 0.586 (inactive); for GGCACUCAAUGGUGAGCAATT against Sipa1 it is 2.03 (active).
For the sequence GGCACAGAUUGUGGUGAAGTT against Ccdc43, the z-score was -0.518 (inactive).
The figure for CCACAAUCAUUAACAAGCUTT against Arl6 is 0.389 (inactive).
Regarding GGAUUUGGCUAUAUCAACATT against Rfc2, the z-score is -1.56 (inactive).
Turning to CGUGGUUGUACAUAUUUGUTT against Trip10, the z-score was 0.39 (inactive).
Regarding GAAGGCCAAUGAUCGGGAGTT against Neurog3, the z-score was -2.1 (active).
As to GGAUUUCACUUGAGAAUGATT against Grem1, the z-score was -0.905 (inactive).
The figure for GCAGUUGGUAUUGUUAACUTT against Maml1 is -0.0252 (inactive).
Consider GUGACAAUGAAAAAUGUGUTT against Clec4b1, for which the z-score is -2.42 (active).
The figure for GGACAAAAGACAAUCGAGATT against Parp2 is -0.273 (inactive); for GGACACUGCAAAAGAGGAGTT against Defa4 it is 1.37 (inactive); for GGUUUUAUCAGAAUGUCAGTT against Atpaf2 it is 0.464 (inactive).
With GCAAGUCAGCUACAACUGUTT against Rnasek, the z-score was 0.0313 (inactive).
The figure for GCUCAGCAGGAAAUAACAGTT against Ccdc90b is -2.06 (active); for CGACAAUCGACAAUCGUGCTT against Acta1 it is -0.817 (inactive).
The figure for GCCUUGUCUAUAGGACUGUTT against Grm6 is -0.00801 (inactive); for CGCAAAGUGGACAAACGUATT against Kcne3 it is 0.0218 (inactive).
The figure for GCAGUAACCUUCUAACAAATT against Foxn2 is -0.367 (inactive); for GGAGUUCAUUCUGGAUAUCTT against Matn2 it is 1.24 (inactive); for GCUGUUGCUGGCUAUUCUGTT against Eef2kmt it is -2.3 (active).
As to GCAUAUUACACAGCACUAGTT against Itgbl1, the z-score is -0.802 (inactive).
Take GGUACCACCAUGCUAUGGUTT against Krtap19-9b: the z-score was 0.646 (inactive).
Take GCUGAAAUAGUUGCUAAAUTT against Usp6nl: the z-score was 0.443 (inactive).
The figure for GGUCCUUAAGUCCUUUGACTT against Cdr1os is 0.894 (inactive); for CGUGGUCGUGAGAUGUUUGTT against Chid1 it is 1.35 (inactive); for GGGAUUCAGAGUCAAGAUUTT against Thpo it is -0.275 (inactive).
The figure for CGGACAAGUGUUUUUCGUUTT against Wwox is 0.315 (inactive); for CCCAACAAAUACCACUACATT against Usp20 it is -1.39 (inactive); for GGUUUAUGGAGCAAGUGAUTT against Actr3 it is -2.07 (active).
With GCCUCUGUUCCAUCUUGGATT against F830104G03Rik, the z-score was 1.61 (inactive).
The figure for GCACAAUGGAAGGUGUCCUTT against Tas2r114 is 0.597 (inactive); for GGUGGAAUUGAAGAGUUCATT against Rcor3 it is 0.24 (inactive).
The figure for CCAAUAAAAUUGGUGUUCCTT against H13 is 0.18 (inactive); for GGCAUAGAAGAGAUGACAGTT against Fabp7 it is -2.18 (active); for GCCAGUAUUAGCCUAGAUCTT against Vstm5 it is -1.65 (inactive).
The figure for GGCUUACGAUGAAAAUAAATT against Lca5 is -1.94 (inactive); for GGGUGUACAGGAUUUCCACTT against Nfyc it is 0.0255 (inactive); for CGAGAUCGAGUACUCAACUTT against Vps39 it is -2.96 (active).
As to CCAGUACAGAUGUGUUAAATT against N4bp2l2, the z-score was 1.68 (inactive).
The figure for GCUCCUAAUGAAAUGGUUUTT against Kif2a is 1.41 (inactive); for GGGAAGAUUGAUUUUAUCGTT against Abcb11 it is 2.31 (active).
Regarding GGGCAAGUAUGGGCAGUUCTT against Ppp1ca, the z-score is 0.0965 (inactive).
The figure for GGCCCAUAUCUGCUCUCAUTT against Ssc5d is -2.04 (active); for CCUCUGUUUGUGCGCCAUATT against Uqcrfs1 it is 0.402 (inactive).
With AUCUCUCCUGUUCUAACACTT against Olfr26, the z-score is -0.242 (inactive).
The figure for GGUUCAGCCAGAAUUUUCGTT against Lefty2 is 0.876 (inactive); for CCAAACUUAAACAUGUUGUTT against Ddx21 it is 0.364 (inactive); for CCUAAUCCUGAUAAUUCCATT against Niban2 it is -1.54 (inactive).
Regarding GCCAGUCAGAUGUACAGUCTT against Pbx1, the z-score is 3.28 (active).
Turning to ACCUUUUCAAAUCUGUGCGTT against Uts2b, the z-score is -0.928 (inactive).
GCUGAUGACCACUGAGUUUTT against Tsr2: the z-score is 1.34 (inactive).
The figure for GAAUCCCUUCGAGUACGACTT against Fxyd2 is 3.17 (active).
GGAAACCUGCUCAUAGUGGTT against Olfr1188: the z-score was 0.54 (inactive).
Regarding GCUAUGACUCCAACAUGCGTT against Jaml, the z-score is 0.0115 (inactive).
Consider CCGAUCAUUAUGAGCAUACTT against Nxf7, for which the z-score was -1.76 (inactive).
The figure for GCACGUCCAUUCUGCUUUCTT against Smco4 is 2.4 (active).
For GGCUCUCUUCGGGAAUACUTT against Tmem234, the z-score is 1.22 (inactive).
The figure for GGCAUCUUGGAGGAUUUGCTT against Cyrib is 0.719 (inactive); for GGCUGAAGUUCAUGAUGGCTT against Cd209d it is 1.7 (inactive).
The figure for GCAUUAGUCAUUGUUAACGTT against Hsd17b4 is 0.653 (inactive); for GCAUGUGUCAAGAUGUCUGTT against Tec it is 1.36 (inactive); for GGGCAACGUAUUCACAUUATT against Manbal it is 2.86 (active).
The figure for GGAUCUGAAAAAAUUAAGCTT against Stat2 is 0.65 (inactive); for GGCUUCGCUCUGGUUUACUTT against Rap1b it is 0.323 (inactive).
Turning to GGAAUAUUAUGGGUAUCGATT against Cacna1s, the z-score is 0.952 (inactive).
The figure for CCUCAUUGGUUUGACCCAGTT against Hsd17b6 is 0.172 (inactive); for GCUUACAUCCAAGCCGUCUTT against Prss41 it is 0.283 (inactive); for AGUAUUCUUUGCUUUCCUUTT against Olfr822 it is 0.731 (inactive).
GGACAUGGAACUGGAUGAATT against Ciita: the z-score is -2.49 (active).
In the case of CGGGAAGUAAACAUUUCCATT against Rassf6, the z-score is 0.527 (inactive).
The figure for GGACGAGAAUCAAGAGCAGTT against Cdkn1c is -0.0249 (inactive); for GCCAGCCUAAAAAAGAUACTT against Eef1g it is 0.254 (inactive); for GGGCCUCAUCUUUGUGGUATT against Arf5 it is 0.359 (inactive).
For CGGACACACAGUUGAUCCGTT against Cct6b, the z-score was -2.15 (active).
The figure for GCAACUAUGAACAAGAAUCTT against Grm3 is -0.0322 (inactive); for GGCAUCCAAUCCUGUGGAGTT against Bcl11a it is -0.62 (inactive).
The figure for GGAGCAAGGCUACAUUUUUTT against Itih3 is 1.36 (inactive); for CCCAUGAUGCCAUCUUUAATT against 2410002F23Rik it is -1.03 (inactive).
The figure for CCUUAUAACUCUUACGUUUTT against Naa50 is -0.169 (inactive).
With GGCUGUUACAUUCUAUAUUTT against Kif5c, the z-score is -0.13 (inactive).
The figure for GGGAAGAAAGGAUGGGAAATT against Fev is 0.355 (inactive).
For CCCUCCUCAGUAUUGUACUTT against Dtx2, the z-score was 2.51 (active).
The figure for CCAAGGACUCUCAUCUGUUTT against Zfp474 is -0.712 (inactive); for GCCUUUCAUACAUUCAACATT against Olfr313 it is -1.49 (inactive); for GGGUACCUACAUAGACAAGTT against Rps11 it is 0.0651 (inactive).
The figure for GGAAAUCGAGCAUGUCUUCTT against Stk32c is 2.21 (active); for “GGAACUAUACCAAAGGCAATT against Cfap65” it is -0.198 (inactive).
The figure for GGAAUUAUAGGACUUGUUCTT against Serinc1 is 0.256 (inactive); for GGAAAAACUACUCAAGGAGTT against Evi5l it is -0.0731 (inactive).
Consider GGAAGGACCAAAGCUUUCUTT against Olfr1123, for which the z-score was 0.982 (inactive).
Take GGUGGUUAUUUAUUGGUGATT against Sp6: the z-score is -0.272 (inactive).
The figure for GGAGUCGAAUCUUCUCUAATT against Taco1 is -1.07 (inactive); for GGCAGCAUUAAAACUUAAGTT against Chtop it is 2.71 (active); for GCAUCAUACUGACCUGAGATT against Gml2 it is -1.25 (inactive).
For GCUCCAUGAAUGUCCAACATT against Sphkap, the z-score is -2.41 (active).
The figure for GGAUGAUUGAGAUAGCGAATT against Polr1e is 0.608 (inactive); for GGAGUACAUUGUGAAUGUUTT against Tnr it is -1.44 (inactive); for GGCCUUGUAUCUCUUUACATT against Hdgf it is 0.425 (inactive).
In the case of GCAAUUUGAGCAGUAUGUATT against Cpsf7, the z-score is -2.85 (active).
